Records with an inconclusive call do not appear. A number with no mark means an inactive call. Active and inactive are the calls of the source. Calls follow the shape of the dose curve; as a rule, active = well fitted cell-killing curve with a large enough effect; inconclusive = small, poorly fitted or top-dose-only effect; inactive = no such curve, though single readings can be large or run the other way.
experiment: qHTS of pediatric cancer cell lines to identify multiple opportunities for drug repurposing: Primary screen for NB-EBc1 cells (AID 1347095); conditions: NB-EBc1 neuroblastoma viability, CellTiter-Glo luminescence, 48 h; series mostly up to 46 µM; activity change, negative = cytotoxic: at the top concentration
Source text: Drug repurposing or repositioning has been offered as a strategy for drug development in oncology programs. This approach has special potential for childhood cancers and other rare or orphan diseases, where the expected return on new drug development has been a disincentive to pharmaceuticals. […] In this project we exploit the poly-pharmacology of drugs to discover new indications via phenotypic screening of a panel of 19 well-characterized cell lines derived from solid tumors seen in children and adolescents. The goal is to identify approved drugs with previously unrecognized anticancer properties that has the potential to reveal new mechanisms and biological processes involved in carcinogenesis or drug resistance. We employed a titration-based paradigm (quantitative high-throughput screening or qHTS), where all compounds were tested at multiple concentrations for their effect on cell viability. Concentration-response curves (CRCs) were derived directly from the primary screen, and both potency and efficacy values were used to identify compounds with robust bioactivity profiles. We screened the NIH Chemical Genomics Center (NCGC) Pharmaceutical Collection (NPC) and Mechanism Interrogation Plate (MIPE) small molecule collections of approved and investigational compounds against these cell lines; and measured metabolically active cells after 48 hours of compound treatment as a proxy for cell viability. […] Assay Submitter: Nathalia J. Martinez, National Center for Advancing Translational Sciences, National Institutes of Health, Rockville, MD, USA; email: natalia.martinez@nih.gov Shen, M et al. Quantitative high-throughput phenotypic screening of pediatric cancer cell lines identifies multiple opportunities for drug repurposing. Oncotarget 2017 Dec 19;9(4):4758-4772. PMID 29435139.
The cells were obtained from University of North Carolina (UNC), Pediatric Preclinical Testing Program (PPT), and Coriell Institute (CI). qHTS cell viability assay: Cells were assayed in growth media at a density of 500-1,000 cells/well. Five microliters of cells were dispensed into 1,536-well, white, solid-bottom, TC-treated plates (Greiner Bio One) using a multidrop dispenser and incubated at 37 degrees C, 5% CO2, under a humidified atmosphere for 5 hours. Twenty-three nanoliters of compounds and controls (neutral control DMSO or positive control bortezomib at final concentration of 2.3 µM) were subsequently transferred by Kalypsys pintool. For primary screens, the MIPE collection was tested at 11-point dilutions (final concentrations range from 0.78 nM to 46 µM) and the NPC collection at 8-point dilutions (final concentrations range from 0.59 nM to 46 µM). Compounds tested in follow-up screens were assayed at 11-point dilutions. Cells were incubated for 48 hours, followed by addition of 3 µL of CellTiter-Glo (Promega). After a 15 min incubation at room temperature, samples were analyzed for luminescence intensity using a ViewLux High-throughput CCD imager equipped with clear filters.
Potency is read from the fitted curve at half-maximal effect.

| SMILES | activity change, negative = cytotoxic | Potency |
| --- | --- | --- |
| NC(=O)c1cc[n+](CC2=C(C(=O)[O-])N3C(=O)[C@@H](NC(=O)Cc4cccs4)[C@H]3SC2)cc1 | -0.403% | – |
| Nc1ccc(/C=C/c2ccc(N)cc2S(=O)(=O)O)c(S(=O)(=O)O)c1 | 25.1% [at 0.597 µM] | – |
| COc1cc2c(cc1OC)C(C(C(=O)N(CCc1ccc(OC)c(OC)c1OC)CCc1ccc(OC)c(OC)c1OC)c1ccccc1)=NCC2 (stereo not given) | -2.6% | – |
| N[C@@H](CCC(=O)N[C@@H](CS)C(=O)NCC(=O)O)C(=O)O | 8.97% [at 16.1 µM] | – |
| CC(Cc1ccccc1)(NC(=O)CN)c1ccccc1 (stereo not given) | 2.89% | – |
| CCCCC(CC)CN=C(N)NC(N)=NCCCCCCN=C(N)NC(N)=NCC(CC)CCCC (stereo not given) | – | 10.6 µM (active) |
| CCN(CC)C(=O)N1CCN(C)CC1 | 3.5% | – |
| Oc1cc(O)c2c(c1)O[C@H](c1ccc(O)c(O)c1)[C@H](O)C2 | 13.9% | – |
| OC[C@H]1O[C@@H](n2cnc3c(=S)nc[nH]c32)[C@H](O)[C@@H]1O | – | 1.33 µM (active) |
| O=C(Nc1ccc(Oc2ccc(Cl)cc2)c(Cl)c1)c1cc(I)cc(I)c1O | – | 26.6 µM (active) |
| CC(=O)CC(c1ccc([N+](=O)[O-])cc1)c1c(O)c2ccccc2oc1=O (stereo not given) | -13.1% | – |
| C[C@@H]1C[C@H]2[C@@H]3C[C@H](F)C4=CC(=O)C(Cl)=C[C@]4(C)[C@@]3(F)[C@@H](O)C[C@]2(C)[C@@]1(O)C(=O)CO | 12.3% | – |
| OC[C@@H](O)[C@@H](O[C@@H]1O[C@H](CO)[C@H](O)[C@H](O)[C@H]1O)[C@H](O)[C@@H](O)CO | 4.88% | – |
| COc1c(C)c2c(c(O)c1C/C=C(\C)CCC(=O)O)C(=O)OC2 | – | 29.9 µM (active) |
| NCCC(O)(P(=O)(O)O)P(=O)(O)O | 6.7% | – |
| Cc1cccn2c(=O)c(-c3nnn[nH]3)cnc12 | 6.44% [at 16.1 µM] | – |
| O=C(CCN1CCC(c2ccccc2)C1)c1ccc2c(c1)OCCO2 (stereo not given) | – | 23.7 µM (active) |
| Oc1ccc(O)cc1 | – | 6.68 µM (active) |
| CN=C(NC#N)NCCSCc1csc(N=C(N)N)n1 | 9.58% | – |
| CCC(C(=O)OCCN(CC)CC)c1ccccc1 (stereo not given) | 11.3% | – |

| SMILES | activity change, negative = cytotoxic | Potency |
| --- | --- | --- |
| Clc1ccc2c(c1)CCc1cccnc1C2=C1CCNCC1 | -20.6% | – |
| CCn1cc(C(=O)O)c(=O)c2cnc(N3CCCC3)nc21 | -3.37% [at 9.22 µM] | – |
| c1ccc(OCc2ccc(CCCN3CCOCC3)cc2)cc1 | -10.3% | – |
| CNCC[C@@H](Oc1ccccc1C)c1ccccc1 | 4.23% | – |
| COc1c2occc2c(OC)c2c(=O)cc(C)oc12 | 33.7% | – |
| O=C1[C@H]2CCCC[C@H]2C(=O)N1CCCCN1CCN(c2nsc3ccccc23)CC1 | -7.54% | – |
| CCCCOc1ccc(OCCCN2CCOCC2)cc1 | -2.17% | – |
| Cc1c(C)n(CCN(C)C)c2ccc(C(=O)OCCN(C)C)cc12 | -2.01% | – |
| NC(CO)(CO)CO | 23.3% | – |
| O=C(CCCN1CCC(O)(c2ccc(Br)cc2)CC1)c1ccc(F)cc1 | 3.68% | – |
| Cc1cc(O)c(C(C)C)cc1Cl | 4.46% | – |
| CN(C)/N=N/c1nc[nH]c1C(N)=O | 12.2% | – |
| C=C1C[C@H]2[C@@H]3C=C(C)C4=CC(=O)CC[C@]4(C)[C@H]3CC[C@]2(C)[C@@]1(OC(C)=O)C(C)=O | 4.76% | – |
| Cc1ccc(Nc2c(F)cccc2Cl)c(CC(=O)O)c1 | 28.9% | – |
| CCCCS(=O)(=O)N[C@@H](Cc1ccc(OCCCCC2CCNCC2)cc1)C(=O)O | 10.2% | – |
| CN(C)CC/C=C1/c2ccccc2COc2ccc(CC(=O)O)cc21 | 8.85% | – |
| CCOc1ccc(NC(=O)CC(C)O)cc1 (stereo not given) | -3% | – |
| CC(=O)Oc1ccc(C(=C2CCCCC2)c2ccc(OC(C)=O)cc2)cc1 | 8.45% | – |
| CN1CCCC(CC2c3ccccc3Sc3ccccc32)C1 (stereo not given) | -17.5% | – |
| N[C@H](Cc1c[nH]c2ccccc12)C(=O)O | 18.3% | – |
